Bioassay records deposited in PubChem by National Center for Advancing Translational Sciences (NCATS).
Hits are enriched below; roughly 7.9% of the tested compounds scored in any of these assays.
HT1080NT lethal: kills 2HG-producing HT-1080-NT fibrosarcoma cells; HT-1080-NT fibrosarcoma viability, CellTiter-Glo ATP luminescence, 48 h; Potency, µM (titrated, usually from 46.1 µM), for inactives: at the top dose activity, negative = less viability, usual class: cytotoxic; 360,000 tested, 1.6% active;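 also: NT is the 2HG producing partner of a matched IDH1 knockdown line; 0% = DMSO-treated cells and -100% = media-only wells without cells; nearly all actives have a fitted effect of over 55% in size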
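750 cells/well, RPMI + 5% FBS; 2 h settle, compound pin-transfer, 48 h at 37 degrees C. CellTiter-Glo 10 min RT, luminescence. Normalized to DMSO and media-only wells.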
HT1080 IDH1KD tx: toxicity to HT-1080 IDH1 knockdown cells (counter line); HT-1080 IDH1 knockdown viability, ATP luminescence, 48 h; Potency, µM (top dose mostly 46.1 µM), for inactives: at the top dose activity, negative = toxicity, actives largely listed as cytotoxic; 360,000 tested, 2% active; AID 686971;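 also: 0% = DMSO wells and -100% = cell-free medium wells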
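Viability of IDH1-knockdown HT-1080 fibrosarcoma cells was assessed by CellTiter-Glo after 48 h at 37 °C with titrated compound; concentration-effect curves were classified by fit quality and response size.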
KB-V1 cytotox: KB-V1 MDR subline cytotoxicity | AID 1347076 | KB-V1 MDR cells viability, CellTiter-Glo, 72 h | Potency, µM (titrated, usually from 46.1 µM), hits mostly cytotoxic | 400,000 tested, 3.4% active; also: % is scaled to controls: 0 for no effect and ±100 for the full control effect; nearly all actives have a fitted effect of over 60% in size
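Following 72 h at 37 degrees C with compound, KB-V1 cell viability was read by CellTiter-Glo luminescence, medium being phenol-red-free DMEM plus 10% FBS; concentration-response parameters came from normalized, curve-fitted qHTS data.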
SW480 rerep: inducers of DNA re-replication in SW480 colon cancer cells; SW480 DNA re-replication, Hoechst DNA content imaging, 48 h; Potency, µM (titrated, usually from 46.1 µM), without a hit: at the highest dose re-replication activation, most hits filed as activators; 340,000 tested, 1.8% active; AID 624297; also: % of control where 0% means no effect; nearly all actives have a fitted effect of over 55% in size
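Image-based read-out: total Hoechst fluorescence of nuclei (405 nm excitation, 500-530 nm emission), with hits raising the fraction of high-intensity nuclei. SW480 colon cells incubated 48 hr with compounds at 37 C.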
MCF10A rereplic: inducers of DNA re-replication in MCF 10A breast cells. MCF 10A DNA re-replication, Hoechst nuclear intensity, 48 h. Potency, µM (highest dose often 46.1 µM), for inactives: at the highest dose activity, positive = re-replication, usual class: activators. 350,000 tested, 2.9% active; also: % of control where 0% means no effect; nearly all actives have a fitted effect of over 50% in size
KB-3-1 tox: KB-3-1 parental cell cytotoxicity; KB-3-1 viability, CellTiter-Glo ATP luminescence, 72 h; Potency, µM (highest dose often 46.1 µM), hits mostly cytotoxic; 400,000 tested, 1.4% active; AID 1347075; also: % is scaled to controls: 0 for no effect and ±100 for the full control effect; nearly all actives have a fitted effect of over 60% in size
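Screening of KB-3-1 cells (DMEM, 10% FBS, phenol-red free) ran from lowest to highest compound concentration; after 72 h at 37 °C viability was read luminescently and curves fitted.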
Starred values were filed as active, the others as inactive; i = inactive; u = inconclusive; x = not tested or not shown; [ ] = another dose, or the depositor's remark. Calls follow the shape of the dose curve; as a rule, active = well fitted curve in the direction sought with a large enough effect; inconclusive = small, poorly fitted or top-dose-only effect, or another doubt; inactive = no such curve, though single readings can be large; an effect the other way counts as inactive or inconclusive. Potency is read from the fitted curve at half-maximal effect.

SMILES	HT1080NT lethal	HT1080 IDH1KD tx	KB-V1 cytotox	SW480 rerep	MCF10A rereplic	KB-3-1 tox
Nc1cc(=O)[nH]c(SCC(=O)N2CCN(S(=O)(=O)c3ccc4ccccc4c3)CC2)n1	-8%	-1%	i	2%	3%	i
Cc1cccc(C)c1NC(=O)COC(=O)c1ccc2[nH]c3c(c2c1)CCCC3	u	-24%	i	u	18µM*	i
CCCn1c(C(=O)OC)cc2c1ccn2-c1ccc(F)cc1	2%	-10%	i	8%	23µM*	i
Fc1ccccc1N=C1NN=C(c2ccccc2)CS1	13µM*	u	u	u	u	u
COc1ccc(-n2nnnc2SCC(=O)Nc2ccc3c(c2)OCCO3)c(OC)c1	-9%	-14%	i	5%	1%	i
CCN1C(=O)c2cccc3c(S(=O)(=O)NCCc4c[nH]c5ccccc45)ccc1c23	0%	-1%	i	-2%	10%	i
Cc1cc(C(=O)N/N=C/c2cc(Br)cc(Br)c2OC(=O)c2cccc(F)c2)n[nH]1	-5%	-18%	u	0.92µM*	15µM*	u
Cc1ccc(S(=O)(=O)/N=C2\C=C(Nc3ccc(O)cc3)C(=O)c3ccccc32)cc1	18µM*	23µM*	u	6.3µM*	3.3µM*	4.1µM*
Cc1cc(Br)ccc1OCCCCN1CCC(C)CC1	-28%	-23%	u	u	7.3µM*	i
O=c1[nH]c2ccc(NCc3ccc(-c4cccc(Cl)c4)o3)cc2[nH]1	x	x	i	x	x	i
Cc1cc(C(=O)N/N=C/c2ccc(-c3cccc(Cl)c3)o2)n[nH]1	-14%	-1%	i	14%	3%	i
CC(=O)Nc1ccc(NC(=O)c2ccc3c(c2)N(Cc2cccc(Cl)c2)C(=O)c2ccccc2S3=O)cc1 (stereo not given)	x	x	i	x	x	i
O=C(Nc1ccc(Br)cc1)c1cc(Br)c(Br)s1	x	x	x	15%	u	x
C[C@H](CO)N1C[C@H](C)[C@@H](CN(C)Cc2ccc(-c3ccccc3)cc2)Oc2c(NC(=O)Cc3ccccc3)cccc2C1=O	-8%	-19%	u	u	u	i
N/C(=N\N=C\c1ccnc2ccccc12)SC1CC(=O)N(c2ccc(Br)cc2)C1=O (stereo not given)	-13%	-1%	i	0%	7.3µM*	i
CCc1ccc(NC(=O)C(=O)NCCN2CCN(Cc3ccc([N+](=O)[O-])cc3)CC2)cc1	-2%	1%	i	2%	u	i
CC(=O)c1c(C)[nH]c(C(=O)OCC(=O)NCc2ccc(Cl)cc2)c1C	-8%[9.24 µM]	u	i	-39%	u	u
Cc1[nH]c2ccccc2c1/C=C/c1nc2ccccc2c(=O)n1-c1ccc([N+](=O)[O-])cc1	-6%	2%	u	-4%	11%	i
COc1ccc(C(=O)C(CN2CCCC2)c2ccccc2)cc1 (stereo not given)	11µM*	13µM*	7.1µM*	u	u	7.1µM*
CNc1ccc(Br)cc(C(=O)/C=C/c2cc(OC)ccc2OC)c1=O	u	u	18µM*	u	u	u
COc1ccccc1CC(=O)Nc1ccc2nc(Nc3cccc(Cl)c3)cc(C)c2c1	x	x	i	x	x	i
O=c1[nH]c(CN2CCN(S(=O)(=O)/C=C/c3ccccc3)CC2)nc2cc(Cl)ccc12	9.2µM*	21µM*	u	u	18µM*	23µM*
Cc1cc(NC(=O)NC(=O)c2ccccc2NC(=O)CN(C)C)ccc1Oc1ncc(Br)cn1	u	u	2.1µM*	6.5µM*	15µM*	2.9µM*
Cc1nnc2c3ccccc3nc(Nc3ccccc3C(=O)O)n12	x	x	i	x	x	i
Fc1ccc(Nc2nc(-c3cccc(Cl)c3)c3c(n2)-c2ccccc2OC3)cc1	x	x	i	x	x	i
SMILES	HT1080NT lethal	HT1080 IDH1KD tx	KB-V1 cytotox	SW480 rerep	MCF10A rereplic	KB-3-1 tox
COc1ccc(CNS(=O)(=O)c2ccc(N3CCCCS3(=O)=O)cc2)cc1	x	x	u	x	x	16µM*
O=C(Nc1nc(-c2ccccc2)cs1)C1CCCN(S(=O)(=O)c2ccccc2)C1 (stereo not given)	u	u	u	u	8.2µM*	i
O=c1c2cc(Br)ccc2nc(-c2cccc(C(F)(F)F)c2)n1O	u	u	2.3µM*	11%	u	2.9µM*
Cc1ccc(OCC(=O)c2cc(C)n(-c3ccccc3)c2C)c([N+](=O)[O-])n1	0%	-28%	21µM*	-4%	u	8.2µM*
CCOC(=O)Cc1csc(NC(=O)CCc2ccc(S(=O)(=O)N3CCOCC3)cc2)n1	7%	9%	i	23µM*	u	i
O=C(Nc1ncc(S(=O)(=O)c2ccc([N+](=O)[O-])cc2)s1)c1ccc2ccccc2c1	-17%	-23%	i	1%	u	i
CCc1ccc(-n2c(=O)c3c(C)c(C)sc3n(CC(=O)NCc3ccc(C)cc3)c2=O)cc1	x	x	i	x	x	i
O=C(Nc1ccc2ccccc2c1)Nc1nnc(Br)s1	x	x	i	x	x	u
CC(=O)c1c(C)[nH]c(C(=O)OCC(=O)NCc2cccs2)c1C	-5%	-27%	13µM*	-6%	7%	u
CCOC(=O)C1(C)CCN1C(=O)c1cccc(C#N)c1 (stereo not given)	10%	26%	i	x	x	i
CCN(CC)CCn1c(=N)n(CC(O)COc2ccccc2)c2ccccc21 (stereo not given)	16µM*	u	i	21µM*	22%	i
Cc1cccn2cc(COc3ccc(-c4ccccc4)cc3)nc12	u	18µM*	u	-9%	16µM*	i
O=C(C1CCC(Cn2c(=O)c3sccc3n(Cc3ccccc3F)c2=O)CC1)N1CCOCC1 (stereo not given)	x	x	i	x	x	i
CCOc1ccccc1NS(=O)(=O)c1cc2[nH]c(=O)c(=O)[nH]c2cc1C	x	x	i	x	x	i
Cc1ccc(OCCN2CCCC2)cc1	-2%	-3%	i	15µM*	u	i
COC(=O)Nc1nc(-c2ccccc2)c(C(=O)c2ccccc2)s1	u	u	u	0.41µM*	0.23µM*	0.16µM*
